CHOP inhibitor – CHOP inhibition in unfolded protein response. CHO-K1 CHOP-promoter luciferase, tunicamycin-induced, 15-18 h. inhibition, % at 10 µM. actives 3.8% (n = 220,000);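 active means compounds that reduced the stress-induced luciferase reporter signal by more than about 70% of percent inhibition, limit read from the data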;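 further: 0% = tunicamycin plus vehicle and 100% = wells without tunicamycin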
Hsp70 activator – transcriptional activators of Hsp70 | HeLa Hsp70 promoter luciferase reporter, luminescence; scaled: vehicle 0, proteasome-inhibitor control 100% | activation, % at 10 µM | actives 0.04% (n = 200,000) | AID 1203;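 active means activation above the mean across all tested compounds plus 3 SD, cutoff set per campaign, cut at about 5.5% in these data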;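 further: 100% = MG132 at 30 µM as the positive control and 0% = DMSO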
S1P4 antagonist – human S1P4 receptor antagonism; O95977; S1P4-expressing cells, antagonist mode, reporter read-out; inhibition, % at 4.98 µM; actives 0.26% (n = 220,000); AID 1510; in the data active means inhibition above about 29%;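 further: 0% = wells stimulated with agonist and 100% = vehicle wells without agonist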
Target sequence (O95977 whole entry, looked up): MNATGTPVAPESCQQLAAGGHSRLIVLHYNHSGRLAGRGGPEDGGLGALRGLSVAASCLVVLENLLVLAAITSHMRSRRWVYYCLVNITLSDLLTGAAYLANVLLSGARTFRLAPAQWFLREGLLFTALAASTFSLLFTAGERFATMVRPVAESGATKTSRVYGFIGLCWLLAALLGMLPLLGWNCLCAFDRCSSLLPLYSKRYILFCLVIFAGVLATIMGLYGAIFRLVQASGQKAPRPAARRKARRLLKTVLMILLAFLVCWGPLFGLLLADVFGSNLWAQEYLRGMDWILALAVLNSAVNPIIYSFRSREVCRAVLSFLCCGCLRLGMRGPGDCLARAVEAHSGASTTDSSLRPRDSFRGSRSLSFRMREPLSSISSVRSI
S1P4 ag – activates the human S1P4 receptor | O95977 | S1P4-expressing cell line, agonist reporter assay | activation, % at 4.98 µM | actives 0.35% (n = 220,000) | AID 1509; in the data active means activation above about 11%;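 further: 0% = DMSO vehicle and 100% = reference agonist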
* = called active by the depositor; . = not tested or not shown. Hits are enriched below; roughly 4.2% of the tested compounds scored in any of these assays.

SMILES	CHOP inhibitor	Hsp70 activator	S1P4 antagonist	S1P4 ag
CC(Oc1ccccc1F)C(=O)NCCN1CCCCC1 (stereo unspecified)	74*	0	8	2
CCCN(CC(=O)Nc1ccc(C)cc1Br)CC(=O)Nc1ccc(F)c(F)c1F	72*	0	-12	-1
COc1ccc(OC)c(/C=N/N(C)c2ccccc2)c1	72*	0	-2	2
O=S1(=O)CC/C(=N/Nc2ccc(C(F)(F)F)cn2)c2cc(F)ccc21	95*	0	-11	-1
COc1cc(C(=O)OCC(=O)Nc2c(F)cccc2F)cc(OC)c1C	94*	0	-15	1
Cc1onc(-c2ccccc2)c1C(=O)Nc1ccc(S(=O)(=O)Nc2nccs2)cc1	6	.	-9	1
CCCCC(=O)Nc1ccc(Br)cn1	-6	0	-5	-2
Cc1ccc(/C=C/c2nc3ccccc3c(=O)[nH]2)cc1	88*	.	-7	0
COc1ccccc1NC(=O)c1nnn(CC(=O)Nc2cccc(SC)c2)c1N	70*	0	-26	1
CC(C)CCOCC1CC2(CC(C)(c3csc(N)n3)OC2=O)C(=O)O1 (stereo unspecified)	23	0	1	0
Cc1ccc(C)c(NC(=O)/C(C#N)=C/c2ccc(Sc3nncn3C)c([N+](=O)[O-])c2)c1	22	-1	-9	1
Cc1ccc(NC(=O)CN2C(=O)N/C(=C/c3ccco3)C2=O)cc1	-2	0	-8	-1
COCCNc1oc(-c2ccccc2Cl)nc1C#N	12	0	-9	3
CCN1C(=O)N(c2cccc3ccccc23)C(C)=CC1(C)C	24	0	-2	0
O=S(=O)(c1cccs1)N1CCc2ccccc21	45	0	-12	1
COc1ccc(-c2cn[nH]c2-c2ccc(OCc3ccc([N+](=O)[O-])cc3)cc2O)cc1	91*	0	-12	1
CCOC(=O)c1c(C)[nH]c(C(=O)COC(=O)CNC(=O)c2ccc(Cl)cc2)c1C	21	0	-14	3
COc1ccc(OC)c(Nc2nc3nonc3nc2N2CCCC(C)C2)c1 (stereo unspecified)	77*	0	-12	0
CC1CC(C)CN(S(=O)(=O)c2ccc(C(=O)Nc3sccc3C(N)=O)cc2)C1 (stereo unspecified)	87*	0	-16	-2
O=C(CCCOc1ccc(Cl)cc1Cl)N/N=C/c1ccccc1O	85*	0	-3	-1
CCn1cc(C(=O)NCCc2ccccc2)c(=O)c2cc(F)c(N3CCN(C)CC3)cc21	-1	0	2	-1
Cc1ccccc1NC(=O)c1cc(N)ccc1N1CCCCC1	0	0	3	-2
CSc1ncccc1C(=O)OCC(=O)c1cc(C)n(CC2CCCO2)c1C (stereo unspecified)	9	.	2	1
COc1ccc2c(c1)Cc1sc(NC(=O)c3ccccc3)nc1-2	84*	0	-8	-2
Cc1cccc(NC(=O)CSc2nc3c([nH]c4ccccc43)c(=O)n2C)c1	79*	0	-10	0
SMILES	CHOP inhibitor	Hsp70 activator	S1P4 antagonist	S1P4 ag
O=C(Nc1ccc(C(F)(F)F)cc1Cl)c1ccc(Cn2cc(Br)cn2)o1	73*	0	-3	1
CC(C)Cn1cc(C(=O)NCc2cccs2)c2c3ccccc3n(C)c2c1=O	94*	0	-18	4
CCOc1ccc(NC(=O)CSc2nc(-c3cccs3)cc(C(F)(F)F)n2)c([N+](=O)[O-])c1	30	0	-8	0
COC(=O)[C@@H]1[C@@H](C#N)C2(c3ccccc3-c3ccccc32)N(c2ccc(Cl)cc2)N1C#N	82*	0	-5	-1
C=CCNc1nc2c(c(=O)[nH]c(=O)n2C)n1CCCCC	71*	0	-12	-1
COc1ccc(C(=O)OC(C(=O)c2ccccc2)c2ccccc2)cc1 (stereo unspecified)	72*	0	-9	4
NS(=O)(=O)c1ccc(CCNc2ncnc3c2c(-c2ccccc2)cn3-c2ccc(F)cc2)cc1	75*	0	-11	-1
CC(Sc1nnc(NC(=O)c2cc3ccccc3oc2=O)s1)c1ccccc1 (stereo unspecified)	46	0	-13	-3
CCC(C)Sc1nc2c(c(=O)[nH]1)C(c1cccs1)C1=C(CCCC1=O)N2 (stereo unspecified)	82*	0	-18	-1
Cc1ccc2nc(NC(=O)CCNS(=O)(=O)c3ccc(Br)s3)sc2c1	71*	0	-2	1
Cc1cc2c3c(c1)C1(C(=O)N3C(C)(C)CC2C)C(C#N)=C(N)Oc2n[nH]c(C)c21 (stereo unspecified)	38	0	0	-1
COC(=O)C(C)(C(=O)OC)c1ccc(C(F)(F)F)cc1[N+](=O)[O-]	22	0	0	-1
O=C(CCCCn1c(=O)[nH]c2ccccc2c1=O)N1CCN(c2cccc(C(F)(F)F)c2)CC1	88*	0	-4	0
CC1(C)CC2CC(C)(CN2C(=O)c2cc(-c3ccccc3O)on2)C1 (stereo unspecified)	76*	0	-13	-4
COc1cccc(NC(=O)Nc2ccc(C(C)(C)C)cc2)c1	93*	0	-2	5
Cc1ccc(Cn2ccc(NC(=O)c3cc(CC(C)C)on3)n2)cc1	76*	0	6	1
CC12CCC(C/C1=N\N=C1\NC(=O)/C(=C\c3ccc(Cl)cc3)S1)C2(C)C (stereo unspecified)	93*	0	-19	1
N#Cc1c(-c2ccc(Br)cc2)cc(-c2cccnc2)nc1N	-18	0	1	1
CCCCOc1ccc(CNC(=S)N/N=C/c2ccc(OC)c(OC)c2)cc1	88*	0	-13	0
C=CCN1C(=O)/C(=C/c2ccc(OCC(=O)O)cc2)S/C1=N/c1nccs1	17	0	-17	2
Cc1ccc(/C=C/C(=O)N2CCCC(C)C2)cc1 (stereo unspecified)	32	0	-22	0
Cc1ccc(-c2cc(C(=O)OCC(=O)Nc3cc(C)on3)c3ccccc3n2)c(C)c1	89*	0	-4	-1
Cc1ccc(NC(NC(=O)c2cccs2)C(Cl)(Cl)Cl)cc1C (stereo unspecified)	80*	0	-1	2
O=[N+]([O-])c1ccc(-c2nc(=S)c3c(o2)CCCC3)cc1	-30	0	6	1
Nc1nnnn1/N=C/C=C/c1ccccc1	-29	0	-9	-1
SMILES	CHOP inhibitor	Hsp70 activator	S1P4 antagonist	S1P4 ag
O=C(Nc1ccc(Cl)cc1)Nc1nnc(-c2ccncc2)s1	87*	0	-15	2
CCOC(=O)c1c(C)c(C(=O)NC(C)COC)c(C)n1C (stereo unspecified)	-13	0	3	0
Cc1cccc(OCCNc2ccc([N+](=O)[O-])cn2)c1	-8	0	4	1
CCc1ccn2cc(-c3ccc4c(c3)OCO4)nc2c1	78*	.	12	1
Cc1cc(NC(=O)Nc2cccc(C(F)(F)F)c2)no1	93*	0	-6	2
COc1ccc(C2C(Oc3ccccc3)C(=O)N2c2cc(C)ccc2C)cc1OC (stereo unspecified)	20	0	-25	1
